According to PubChem BioAssay AID588453 (National Center for Advancing Translational Sciences (NCATS), 2011):
About 4,000 (1%) of roughly 390,000 compounds were called active. A call without a number means that no potency is given here. Not shown: some 4% with an inconclusive outcome. Many of the other results were omitted from the sample, so actives are more common in it than they were. A number with no mark means an inactive call. Calls come from the whole dose curve; as a rule, active = well fitted inhibition curve with a large enough effect; inconclusive = small, poorly fitted or top-dose-only effect; inactive = no such curve, though single readings can be large or run the other way.

Biological target: Thioredoxin reductase 1, cytoplasmic (Rattus norvegicus) (UniProt O89049)
Assay: qHTS Assay for Inhibitors of Mammalian Selenoprotein Thioredoxin Reductase 1 (TrxR1): qHTS; note: nearly all actives have a fitted effect of over 65% in size
Conditions: recombinant rTrxR1, NADPH fluorescence consumption, selenite substrate; series mostly up to 114 µM
Description: The selenoprotein thioredoxin reductase (TrxR; EC 1.8.1.9) is a FAD containing homodimeric pyridine nucleotide-disulfide oxidoreductase with many cellular roles. Together with NADPH and its prime substrate thioredoxin (Trx), the enzyme forms the core of the Trx system. The mammalian Trx system exerts a wide spectrum of functions including redox regulation, antioxidant defense, regulation of transcription factors as well as support of cell growth and replication. Many of these functions involve the reduction of Trx, which may subsequently reduce a number of different substrates including ribonucleotide reductase, peroxiredoxins or NFkB. Mammalian TrxR itself also has a broad substrate specificity, reducing both protein and non-protein substrates, including low molecular weight compounds such as dehydroascorbate, lipoic acid, ubiquinone, and juglone. In addition, several drugs in clinical use for anticancer treatment are indeed known to target TrxR1.
This BioAssay is a validation of an NADPH fluorescence-based, dual-purpose qHTS rTrxR1 assay designed to find potential inhibitors and substrates of rTrxR1. For this particular BioAssay, actives are potential inhibitors. See related BioAssay for substrate data deposition.
NIH Molecular Libraries Probe Production Network [MLPCN]
NIH Chemical Genomics Center [NCGC]
Assay Provider: Elias Arner, Karolinska Institute
Assay protocol: 2 uL of reagents (buffer in column 4 as negative control and 90 nM rTrxR1 in columns 1-3 and 5-48) were dispensed into Greiner black solid-bottom 1,536-well assay plates, followed by 1 uL of NADPH (400 uM final concentration) to each well. The plates were centrifuged at 1000 rpm for 15 seconds and subsequently incubated for 5 min at room temperature (~22 deg C) to allow for rTrxR1 reduction. Compounds (23 nL) were then transferred via Kalypsys pin tool equipped with 1536-pin array (10 nL slotted pins, V&P Scientific, San Diego, CA). In addition, a duplicate 2-fold serial dilution of the control compounds auranofin, a known gold-based TrxR1 inhibitor, and juglone (5-hydroxy-1,4-naphthoquinone), a natural TrxR1 substrate, were pin-transferred to columns 2 and 3, respectively. After incubation for 15 min at room temperature (~22 deg C), 1 uL of selenite (400 uM final concentration) were dispensed to each well. The plate was immediately transferred to a ViewLux high-throughput CCD imager (PerkinElmer), wherein kinetic measurements of NADPH fluorescence (Ex 340 nm, Em 450 nm) were acquired (8 minute kinetic read, see Table 1). Read 1 was utilized to assess the capacity of a compound to serve as an rTrxR1 substrate, i.e. a decrease in NADPH fluorescence compared to the no-compound background is an indication of a substrate behavior for that particular compound. For inhibitory activity of a compound, delta values, computed as the difference in fluorescence intensity between the first and last reads of an 8-minute time kinetic window, were used. All reagents were diluted in an assay buffer consisting of 50 mM Tris-HCl, pH 7.5, 2 mM EDTA, and 0.01% Tween-20.
Throughout the screen, reagent bottle and all liquid lines were made light-tight to minimize reagent degradation. All screening operations were performed on a fully integrated robotic system (Kalypsys, San Diego, CA) containing one RX-130 and two RX-90 anthropomorphic robotic arms (Staubli, Duncan, SC). Library plates were screened starting from the lowest and proceeding to the highest concentration, and a 'double-pinning' step of the highest concentration was required to access higher concentrations of compounds. Vehicle-only plates, with DMSO being pin-transferred to the columns 5-48, were inserted uniformly at the beginning and the end of each library in order to monitor and record any shifts in the background, which can be affected by reagent dispensers or loss in enzyme activity over time. […]
Potency is the fitted concentration of half-maximal effect.

Sequence of Thioredoxin reductase 1, cytoplasmic (Rattus norvegicus) (O89049 whole entry, looked up): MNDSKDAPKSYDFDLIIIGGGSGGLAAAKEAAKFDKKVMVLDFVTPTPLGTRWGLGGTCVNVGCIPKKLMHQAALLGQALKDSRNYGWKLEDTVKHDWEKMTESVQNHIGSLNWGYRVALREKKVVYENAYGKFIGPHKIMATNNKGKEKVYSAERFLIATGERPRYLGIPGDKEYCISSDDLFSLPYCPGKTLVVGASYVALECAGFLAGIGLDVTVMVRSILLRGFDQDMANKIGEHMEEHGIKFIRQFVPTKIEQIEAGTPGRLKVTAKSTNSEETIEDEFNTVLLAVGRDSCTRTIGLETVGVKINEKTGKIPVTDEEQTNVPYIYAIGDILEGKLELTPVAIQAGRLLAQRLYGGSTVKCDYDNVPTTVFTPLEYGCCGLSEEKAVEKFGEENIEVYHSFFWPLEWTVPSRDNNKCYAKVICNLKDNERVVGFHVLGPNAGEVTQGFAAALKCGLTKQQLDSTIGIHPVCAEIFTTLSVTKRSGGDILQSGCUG

Row | Compound | Potency | activity change, negative = inhibition
1 | O=S(=O)(c1ccc(Cl)cc1)c1nnn2c1nc(NC1CCCC1)c1sccc12 | inactive | –
2 | CN1C(=O)c2ccccc2Sc2ccc(NC(=O)Cc3ccc(Cl)cc3)cc21 | inactive | –
3 | CCOc1ccc(C(NC(=O)c2cc(OC)c(OC)c(OC)c2)c2cc(Cl)c3cccnc3c2O)cc1 (stereo not given) | inactive | –
4 | CCCCNC(=O)CN1C(=O)NC(Cc2ccccc2)(Cc2ccccc2)C1=O | inactive | –
5 | COc1ccc(CN2CCC(n3nccc3NC(=O)CCCc3ccccc3)CC2)cc1C | inactive | –
6 | O=C(C1CCC(Cn2c(=O)c3sccc3n(Cc3ccccc3F)c2=O)CC1)N1CCCCC1 (stereo not given) | inactive | –
7 | Cc1ccc(Cl)cc1NC(=O)CCC(=O)N1CC(C)Sc2ccccc21 (stereo not given) | inactive | –
8 | Cc1cccc(NC(=O)c2nc(S(=O)(=O)Cc3ccccc3)ncc2Cl)c1 | 5.62 µM (active) | –
9 | CCc1ccc(S(=O)(=O)c2nnn3c2nc(N2CCN(CC)CC2)c2sccc23)cc1 | inactive | –
10 | COCOc1cc(O)c(C(=O)/C=C/c2ccc(OCOC)c(OCOC)c2)c(OCOC)c1 | inactive | –
11 | Cc1ccc(-c2nn(-c3ccccc3)cc2CN(Cc2ccccc2)C(=O)CCC(=O)O)o1 | 39.8 µM (active) | –
12 | OC[C@H]1O[C@@H](n2cnc3c(NC4CCCC4)ncnc32)[C@H](O)[C@H]1O | inactive | –
13 | CCC(=O)N1CCc2cc(Br)cc(S(=O)(=O)CCC(=O)NCc3ccccc3OC)c21 | inactive | –
14 | Nc1ccccc1SC(C[N+](=O)[O-])c1ccccc1 (stereo not given) | 7.94 µM (active) | –
15 | Cc1ccc(N(CC(=O)NCC(C)c2ccccc2)S(=O)(=O)N(C)C)cc1 (stereo not given) | – | 9.43% [at 57.1 µM]
16 | O=C(Nc1ccc2nc(SCC(=O)N3CCCc4ccccc43)sc2c1)c1ccc(Cl)cc1 | inactive | –
17 | Cn1c(=O)c2cn(-c3cccc4ccccc34)cc2n(C)c1=O | inactive | –
18 | CCOc1ccccc1CNC(=O)c1ccc(-n2c(C)cc3c2CCC(C)C3)cc1 (stereo not given) | inactive | –
19 | Cn1cnc([N+](=O)[O-])c1Sc1n[nH]c(N)n1 | 12.6 µM (active) | –
20 | CCn1cc(CN2CCC(n3nccc3NC(=O)CCCc3ccccc3)CC2)c(C)n1 | inactive | –

Row | Compound | Potency | activity change, negative = inhibition
21 | CCOC(=O)N1CCc2c(sc3c2c(=O)n(-c2ccc(CC)cc2)c(=O)n3C)C1 | inactive | –
22 | CCOc1ccccc1NC(=O)CCS(=O)(=O)c1cccc2nsnc12 | inactive | –
23 | CCc1ccc(NC(=O)N2CCN(C(=O)c3nsc4ccccc34)CC2)cc1 | inactive | –
24 | COc1ccc(-c2onc(C)c2C)cc1S(=O)(=O)NCCc1ccccc1 | inactive | –
25 | Nc1nc(Sc2ncccc2[N+](=O)[O-])n[nH]1 | inactive | –
26 | Cc1cc(C)c(NC(=O)c2cc3sc(Cl)cc3n2C)c(C)c1 | inactive | –
27 | Cc1cccc(C(CC(=O)NCC2(c3ccccc3)CCCC2)c2ccccc2)c1O (stereo not given) | inactive | –
28 | O=S(=O)(c1ccccc1)c1nc(Cc2ccccc2)oc1N1CCOCC1 | 1.58 µM (active) | –
29 | Cc1ccc(NC(=O)c2cc(-c3ccc(C)o3)nc3ccccc23)nc1 | 14.1 µM (active) | –
30 | Cc1ccc(C)c(Cn2c(C)c(CNCc3ccc(F)cc3)c(C(=O)O)c2C)c1 | inactive | –
31 | COC(=O)c1c(NC(=O)CCCOc2ccccc2)sc2c1CCC(C)C2 (stereo not given) | inactive | –
32 | COc1ccc(C(C)=O)cc1COC(=O)Cn1cnc2ccccc2c1=O | 17.8 µM (active) | –
33 | CCN(c1ccc(Cl)cc1)S(=O)(=O)c1nnc(NC(=O)c2ccco2)s1 | inactive | –
34 | CC(C)(C)N1CC(c2nc3ccccc3n2Cc2ccc(F)cc2)CC1=O (stereo not given) | inactive | –
35 | CC(CCCc1ccccc1)NC(=O)c1nn(-c2ccc(Cl)cc2)nc1CO (stereo not given) | inactive | –
36 | O=C(Cn1ncc2c3ccccc3n(Cc3ccccc3)c2c1=O)NC1CCCCCC1 | inactive | –
37 | Cc1cccc(CN2Cc3cccc4c3[C@H](C=CC4)CC2=S)c1 | inactive | –
38 | COc1ccc(-c2cc(C(F)(F)F)nc(SCC(=O)N(C)Cc3ccccc3)n2)cc1OC | inactive | –
39 | CCNC(=O)Cn1nc(C)n2c(cc3c(OC)cccc32)c1=O | inactive | –
40 | CCN1CCC(O)(/C=C/c2ccc(C)cc2)C(C(=O)/C=C/c2ccc(C)cc2)C1 (stereo not given) | 1.26 µM (active) | –

Row | Compound | Potency | activity change, negative = inhibition
41 | Cc1ccccc1-n1nc(C)c2c1N=C1C(Cl)=CC(Cl)=CN1C2c1ccc(C(=O)O)cc1 (stereo not given) | 12.6 µM (active) | –
42 | CC(=O)/C(C)=N/O | inactive | –
43 | CCCc1[nH]nc2c1C(c1ccc(Br)s1)C(C#N)=C(N)O2 (stereo not given) | 44.7 µM (active) | –
44 | Cc1ccc2oc(=O)c3cnn(CC(=O)NCc4ccccc4Cl)c3c2c1 | inactive | –
45 | CN(C)Cc1cn(-c2ccccc2)nc1-c1ccccc1 | inactive | –
46 | Cc1ccc(-c2nc(CS(=O)(=O)CC(=O)NCc3ccccc3Cl)c(C)o2)cc1 | inactive | –
47 | CCOC(=O)c1cnc2[nH]c3ccccc3n2c1=O | 44.7 µM (active) | –
48 | CCc1ccc(CNC(=O)c2cc3cc4ccc(OC)cc4nc3o2)cc1 | inactive | –
49 | Cc1nc2ccccn2c(=O)c1NC(=O)c1c(F)cccc1F | inactive | –
50 | Cc1ccc(NC(=O)Cn2nnc3sc4c(c3c2=O)CCC(C)C4)cc1 (stereo not given) | inactive | –
51 | COc1cccc(C(=O)CC(=O)C(=O)Nc2ccc([N+](=O)[O-])cc2C)c1 | inactive | –
52 | CC1CC2C3CCC4=CC(=O)C=C[C@]4(C)[C@@]3(F)[C@@H](O)C[C@]2(C)[C@@]1(O)C(=O)CO (stereo not given in full) | inactive | –
53 | O=C(O)C1=C/C(=C/C=[N+]2c3cc(O)c(O[C@H]4OC(CO)[C@@H](O)[C@@H](O)[C@@H]4O)cc3C[C@@H]2C(=O)[O-])C[C@H](C(=O)O)N1 (stereo not given in full) | inactive | –
54 | Cc1ccc(C)c2sc(NC(=O)c3ccc(S(=O)(=O)N4CCCC4)cc3)nc12 | inactive | –
55 | COc1ccc(C(=O)C2CCCN(C(=O)c3ccc(OC)o3)C2)c(C)c1 (stereo not given) | 39.8 µM (active) | –
56 | O=S(=O)(NCCCN1CCOCC1)c1ccc(F)c(Cl)c1 | inactive | –
57 | NCCCC[C@@H]1NC(=O)[C@H](CCC(=O)O)NC(=O)c2cc([N+](=O)[O-])cc(I)c2NCC[C@@H](C(N)=O)NC1=O | inactive | –
58 | Cc1ccccc1CNC(=O)C1CCCN(S(=O)(=O)N(C)c2ccc(F)cc2)C1 (stereo not given) | inactive | –
59 | COc1cccc(-c2nc(CS(=O)(=O)CC(=O)N3CCN(c4cc(C)ccc4C)CC3)c(C)o2)c1 | inactive | –
60 | CCOc1ccc(C(=O)CCN2CCOCC2)cc1 | 3.16 µM (active) | –
